From PubChem BioAssay (Tox21) come the findings set out here.

Several values for one entry are separate records, joined by “and”; a condition that tells them apart may be missing. Equal values may be shown once. Records with an inconclusive call do not appear. The source holds several records for some structures; these can differ, active in one and inactive in another. Activity calls are given as the source filed them. Unless noted, calls come from the whole dose curve; as a rule, active = well fitted curve in the direction sought with a large enough effect in the repeat runs; inconclusive = weak or mixed curves; inactive = no such curve, though single readings can be large; an effect the other way counts as inactive or inconclusive.

Assay [1] is described as follows: qHTS assay for small molecule agonists of the p53 signaling pathway (AID 651631; calls by dose curve; note: nearly all actives have a fitted effect of over 15% in size; note: potency is the fitted concentration of half-maximal effect). The gist of the method: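 Fluorescence intensity from cleaved LiveBLAzer B/G substrate (2 h, room temperature) served as the signal. Beforehand, HCT-116 reporter cells bearing p53 response elements were treated 16 h at 37 °C with DMSO-dissolved compounds.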
In general terms: In qHTS, concentration-response curves come from the screen itself.

Assay [2] is described as follows: qHTS assay for small molecules that induce genotoxicity in human embryonic kidney cells expressing luciferase-tagged ATAD5 (AID 651632). Note: nearly all actives have a fitted effect of over 15% in size. The essentials: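 ATAD5-luc HEK293T, 2,000 cells/well; cpd or DMSO pin-transferred; 16 hr, 37C/5% CO2; Amplite 30 min RT; luminescence.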
Assay [3] in a line: qHTS assay for small molecule agonists of the p53 signaling pathway - cell viability (AID 651633; calls by dose curve; note: nearly all actives have a fitted effect of over 30% in size; note: potency is the fitted concentration of half-maximal effect). The essentials: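 p53RE-bla cells, seeded at 4,000 per well and rested 5 h at 37 C/5% CO2, received compounds in DMSO for 16 h at 37 C. CellTiter-Glo was then added, and luminescence was read after 30 min at room temperature to gauge cytotoxicity.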
A short description of assay [4]: qHTS assay for small molecules that induce genotoxicity in human embryonic kidney cells expressing luciferase-tagged ATAD5 - cell viability (AID 651634; calls by dose curve; note: nearly all actives have a fitted effect of over 25% in size; note: potency is the fitted concentration of half-maximal effect). The essentials: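 Fluorescence from CellTiter-Fluor, reporting protease activity within live cells, served as the viability read-out. HEK293T cells carrying luciferase-tagged ATAD5 had been treated with compound for 15.5 hr at 37C.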

Assay [5] is described as follows: qHTS assay for small molecule disruptors of the mitochondrial membrane potential - cell viability (AID 720634; calls by dose curve; note: nearly all actives have a fitted effect of over 20% in size; note: potency is the fitted concentration of half-maximal effect). The essentials: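 Cells: HepG2, 2,000/well, attached overnight. Compound 1 hr, 37 C/5% CO2. +m-MPI dye, +CellTiter-Glo 30 min RT. Readout: luminescence (ATP).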
Assay [6] in a line: qHTS assay for small molecule disruptors of the mitochondrial membrane potential (AID 720635). Note: potency is the fitted concentration of half-maximal effect. The gist of the method:
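HepG2 cells (2,000/well) attached overnight at 37C, then took compound for 1 hr at 37C, 5% CO2. Mito-MPS dye was added for 30 min; fluorescence was read at 490/535 nm (monomers) and 540/590 nm (aggregates).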

Assay [7] can be described thus: qHTS assay to test for compound auto fluorescence at 590 nm (red) in HepG2 cells (AID 720674). The essentials:
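Compound auto-fluorescence is scored relative to Rose Bengal sodium, measured at 540/590 nm in live HepG2 cultures after 1 hr compound contact (37 C, 5% CO2).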

Assay [8] in a line: qHTS assay to test for compound auto fluorescence at 535 nm (green) in HepG2 cells (AID 720675).
Assay [9] is described as follows: qHTS assay to test for compound auto fluorescence at 590 nm (red) in HEK293 cells (AID 720679). The gist of the method: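 Each well held 2,000 HEK293 cells in medium containing 10% dialyzed FBS. Following 4-5 hr attachment at 37C, 23 nL test compound or DMSO was added; plates sat overnight, and red fluorescence (540/590nm) was recorded.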
A short description of assay [10]: qHTS assay to test for compound auto fluorescence at 460 nm (blue) in HEK293 cells (AID 720678). The gist of the method: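 Cells were seeded and left to adhere for 4-5 hr at 37C. Compounds were then pin-transferred. After an overnight incubation at 37C under 5% CO2, intrinsic fluorescence at 405/460 nm was measured and referenced to triamterene.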

On to `Cc1ccc([N+](=O)[O-])cc1`, for which the Potency result in assay [1], in assay [2], in assay [3], in [4], in assay [5] and in [6] was “inactive” in each case. Further, the molecule was called inactive in assay [7], in assay [8] and in assay [9].
Take `O=NN1CCOCC1`: the Potency entry in assay [1], in assay [2], in assay [3], in assay [4], in [5] and in assay [6] was “inactive” throughout. Moreover, the Potency result in assay [10] is “inactive”. Besides, the outcome in [7], in [8] and in assay [9] was inactive.
As to `CCCCCCCCCCCCCl`, the Potency entry in assay [1], in assay [2], in [3], in [4], in assay [5] and in assay [6] was “inactive” in each case. The call in [7] and in [8] was inactive.
Regarding `O=NN(c1ccccc1)c1ccccc1`, the Potency result in [1], in [2], in assay [3], in [4], in assay [5] and in [6] was “inactive” in each case. In addition, the Potency result in assay [10] is “inactive”. Besides, the call in assay [7], in assay [8] and in assay [9] was inactive.
In the case of `O=C(O)c1nn(Cc2ccc(Cl)cc2Cl)c2ccccc12`, the Potency result in assay [1], in assay [2], in assay [3], in [4], in assay [5] and in assay [6] was “inactive” throughout. Further, the Potency entry in [10] was “inactive”. In addition, the molecule was classed as inactive in assay [7] and in [8].
For `Nc1ccc2ccccc2c1`, the Potency entry in [1], in assay [2], in assay [3], in assay [4], in assay [5] and in [6] was “inactive” each time. The Potency entry in assay [10] was “inactive”. Further, the call in assay [7], in assay [8] and in [9] was inactive.
For the molecule `CCNc1nc(Cl)nc(NC(C)(C)C#N)n1`, the Potency result in assay [1], in assay [2], in assay [3], in [4], in assay [5] and in [6] was “inactive” throughout. Moreover, in assay [10], the Potency entry is “inactive”. Further, the call in assay [7] and in [8] was inactive.
Regarding `Cn1c(-c2ccccc2)cc(-c2ccccc2)[n+]1C`, the Potency entry in assay [1], in assay [2], in assay [3], in assay [4], in assay [5] and in assay [6] was “inactive” throughout. In [10], the Potency result was “inactive”. Further, the outcome in assay [7] and in assay [8] was inactive.
For `CCCCOC(=O)COC(=O)c1ccccc1C(=O)OCCCC`, the Potency entry in assay [1], in assay [2], in assay [3], in [4], in [5] and in assay [6] was “inactive” throughout. Also, in assay [10], the Potency entry is “inactive”. The call in assay [7], in assay [8] and in assay [9] was inactive.
As for `CCC/C=N/O`, the Potency result in assay [1], in assay [2], in [3], in assay [4], in assay [5] and in assay [6] was “inactive” each time. In addition, the result in [7] and in [8] was inactive.
For the molecule `Clc1ccc(C(Cl)(Cl)Cl)cc1`, the Potency entry in [1], in assay [2], in assay [3], in assay [4], in assay [5] and in assay [6] was “inactive” throughout. The Potency result in assay [10] was “inactive”. For the same molecule, the molecule was classed as inactive in assay [7] and in assay [8].
In the case of `CC(C)Nc1nc(Cl)nc(NC(C)C)n1`, the Potency result in assay [1], in assay [2], in assay [3], in assay [4], in assay [5] and in [6] was “inactive” in each case. Besides, the Potency entry in assay [10] was “inactive”. For the same molecule, the molecule was classed as inactive in [7] and in assay [8].
On to `ClCC(Cl)CCl`, for which the Potency entry in assay [1], in assay [2], in assay [3], in assay [4], in assay [5] and in assay [6] was “inactive” each time. For the same molecule, in [10], the Potency entry is “inactive”. The molecule was called inactive in assay [7] and in assay [8].
Consider `CC[n+]1c(-c2ccccc2)c2cc(N)ccc2c2ccc(N)cc21`, for which the Potency was 3.35 µM (active) and 10.6 µM (active) and 2.16 µM (active) in [1]; 9.44 µM (active) and inactive in assay [3]; 23.7 µM (active) and 54.2 µM (active) in [4]; 2.21 µM (active) in [6]. The Potency result in assay [2], in [5] and in assay [10] was “inactive” in each case. Further, the call in assay [7] and in assay [8] was inactive.
Take `Brc1ccc(Br)cc1`: the Potency entry in assay [1], in [2], in assay [3], in [4], in assay [5] and in assay [6] was “inactive” throughout. The molecule was classed as inactive in [7] and in [8].
`CCOS(=O)(=O)OCC`: the Potency result in assay [1], in assay [2], in [3], in assay [4], in assay [5] and in assay [6] was “inactive” throughout. For the same molecule, the Potency entry in [10] was “inactive”. Also, the result in assay [7], in assay [8] and in [9] was inactive.
`ClC(Cl)(Cl)c1ccccc1`: the Potency entry in [1], in [2], in assay [3], in assay [4], in assay [5] and in assay [6] was “inactive” each time. In addition, the result in assay [7], in assay [8] and in [9] was inactive.
As to `C[C@]12CCC(=O)C=C1CC[C@@H]1[C@@H]2CC[C@@]2(C)[C@H]1CC[C@]2(C)O`, the Potency is 21.7 µM (active) in assay [1]; “inactive and 54.5 µM (active)” in assay [3]. Further, the Potency entry in assay [2], in assay [4], in [5] and in assay [6] was “inactive” throughout. Moreover, the call in [7] and in assay [8] was inactive.
Turning to `CC(C)(O)C#N`, the Potency result in [1], in assay [2], in assay [3], in [4], in assay [5] and in [6] was “inactive” each time. The Potency entry in assay [10] was “inactive”. Further, the result in [7], in [8] and in assay [9] was inactive.
For the molecule `c1ccc(C2CO2)cc1` (configuration not stated), the Potency result in [1], in assay [2], in assay [3], in [4], in [5] and in assay [6] was “inactive” each time. Moreover, the Potency entry in assay [10] is “inactive”. The molecule was called inactive in assay [7] and in [8].
Take `c1ccc2c(c1)Nc1ccccc1S2`: the Potency entry in assay [1], in assay [2], in assay [3], in [4] and in assay [10] was “inactive” in each case. Moreover, the Potency in assay [5] was 29.8 µM (active); in assay [6], 7.5 µM (active) and 4.33 µM (active). For the same molecule, the call in assay [7], in [8] and in assay [9] was inactive.
Take `CN(C)P(=O)(N(C)C)N(C)C`: the Potency result in assay [1], in assay [2], in assay [3], in assay [4], in assay [5] and in [6] was “inactive” throughout. Moreover, in assay [10], the Potency entry was “inactive”. In addition, the result in [7], in assay [8] and in assay [9] was inactive.
For the molecule `CCCCOCC1CO1` (configuration not stated), the Potency result in assay [1], in assay [2], in [3], in [4], in assay [5] and in [6] was “inactive” in each case. Besides, in [10], the Potency result was “inactive”. Besides, the call in [7], in [8] and in assay [9] was inactive.
